Screens from PubChem BioAssay.
This is a sample that favours compounds with a hit; in the whole collection about 12% have one here.
PostGolgi ctrl – growth inhibition of yeast control strain, primary screen, counter-screen for post-Golgi transport modulator project; efflux-deficient yeast background strain, growth absorbance A615, 16 h; inhibition, % at 10 µM; actives 5% (n = 98,000); AID 738, 2007
PostGolgi yeast – phenotypic screen on post-Golgi transport, primary screen. inhibition, % at 10 µM. post-Golgi transport phenotypic cell assay. actives 0.9% (n = 98,000);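 also: yeast cells grown in 1536-well plates; yeast grown about 18 h at 30C before absorbance read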
D1 allo mod – D1 CRE-luciferase signal change, two-sided – cell-based, HEK293 D1, dopamine EC30, D1 allosteric modulator project, primary screen. D(1A) dopamine receptor (Homo sapiens), P21728. dopamine EC30 potentiation; actives deviate in either direction. B-score at 10 µM. actives 5.9% (n = 58,000);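 active = luminescence count or its row- and column-corrected plate score outside the 99.7% band of the plate's sample wells, on either side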
Target sequence (P21728 whole entry, looked up): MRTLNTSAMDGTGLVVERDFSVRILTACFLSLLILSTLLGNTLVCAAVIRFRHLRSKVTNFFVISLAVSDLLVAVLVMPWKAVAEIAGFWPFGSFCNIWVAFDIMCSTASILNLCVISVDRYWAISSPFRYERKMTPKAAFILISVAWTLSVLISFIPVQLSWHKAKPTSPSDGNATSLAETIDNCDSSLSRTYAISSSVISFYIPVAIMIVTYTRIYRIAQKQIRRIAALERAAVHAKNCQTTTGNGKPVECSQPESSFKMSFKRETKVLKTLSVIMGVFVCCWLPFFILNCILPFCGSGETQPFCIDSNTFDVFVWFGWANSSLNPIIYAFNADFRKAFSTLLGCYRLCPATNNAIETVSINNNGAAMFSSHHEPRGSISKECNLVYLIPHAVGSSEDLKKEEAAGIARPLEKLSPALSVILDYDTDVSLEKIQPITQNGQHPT
Cav3 T inh – Cav3.2 calcium influx blockers – cell-based, Fluo-4 calcium fluorescence, FDSS, MLSMR library, primary screen; Voltage-dependent T-type calcium channel subunit alpha-1H (Homo sapiens), O95180; Cav3.2-expressing cells; active compounds read low; B-score at 10 µM; actives 4% (n = 100,000); AID 449739, 2010;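 active = single-dose well whose peak fluorescence ratio is a statistical outlier from its plate by either plate-standardised score or position-corrected B-score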
DAT uptake mod – changed hDAT dopamine uptake under cocaine IC80, either direction, primary screen, cocaine antagonist project, cell-based, LLC-PK1 hDAT, [14C]-dopamine uptake, MLSMR | B-score at 10 µM | actives 1.3% (n = 110,000) | LLC-PK1 hDAT cells, [14C]-dopamine uptake with cocaine IC80; actives deviate in either direction;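 active = Z score or B-score, a plate-position-corrected score, falls beyond the plate's 99.7% confidence bounds, in either direction; inactive = both scores lie inside the 99.7% bounds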;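 also: scored against the spread of the other compound wells on the same plate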
PLAP activator – PLAP enzyme activators, biochemical, luminescence, HTS. Alkaline phosphatase, placental type (Homo sapiens), P05187. purified PLAP enzyme, luminescent substrate read-out; active compounds read high. activation fold at 20 µM. actives 1.2% (n = 96,000). AID 696, 2007; in the data active = activation fold above about 2
D1 PAM confirm – D1 receptor positive allosteric modulators, retest, confirmation, cell-based, HEK293 D1, CRE-luciferase, duplicate; shares compounds with D1 allo mod; dopamine EC30 potentiation; active compounds read high; luminescence at 10 µM; AID 642, 2007; actives 88% (n = 2,200);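 active = luminescence in either of two replicates above the same-plate mean plus 3 SD of the low-dose dopamine control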
D1 ag no DA – D1 receptor agonism without dopamine, confirmation, mechanism study for D1 allosteric modulator project, cell-based, HEK293 D1, CRE-luciferase, secondary assay 1. luminescence at 10 µM. AID 646, 2007. luminescence, no dopamine; active compounds read high. actives 0.8% (n = 1,900). shares compounds with D1 allo mod; in the data active = luminescence above about 3900
Isoprot counter – isoproterenol response counter-screen activity for D1 modulators; shares compounds with D1 allo mod; HEK293 D1 CRE-luciferase, isoproterenol EC30 counter-screen; calls only at 10 µM; actives 63% (n = 2,200);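 active = luminescence in either replicate above plate mean of wells with a partly effective reference agonist dose plus 3 SD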;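 also: isoproterenol raises cAMP through native beta-adrenoceptor Gs so signal bypasses D1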
The depositor's hits bear a star; i = inactive; x = not tested or not shown; + = active, no number. Rule as the data show it, unless noted: active = inhibition above about 30%; inactive = the rest.

SMILES | PostGolgi ctrl | PostGolgi yeast | D1 allo mod | Cav3 T inh | DAT uptake mod | PLAP activator | D1 PAM confirm | D1 ag no DA | Isoprot counter
Cc1cc(N2CCN(C)CC2)n2cc(-c3ccc(F)cc3)nc2n1 | 2 | -3 | x | 1 | 0.19 | 1 | x | x | x
CNc1nc(C)c(C(=O)OCc2ccccc2)s1 | 6 | 21 | 18* | -0.0045 | 2 | 1.1 | 16572* | 1592 | +
CC12CC(NC(=O)N1c1cccc(C(=O)N3CCN(c4ccccc4F)CC3)c1)c1ccccc1O2 (stereo not drawn) | 2 | 1 | 3.5* | -4.6* | 0.5 | 0.9 | 4916 | 1480 | i
COc1cc(C2C(C#N)=C(N)Oc3cc(O)ccc32)cc2c1OCO2 (stereo not drawn) | 9 | -7 | 4.1* | -3.7 | -1.3 | 0.8 | 11740* | 1532 | +
O=S(=O)(c1ccc(C2CCCCC2)cc1)N1CCCC1 | 8 | -2 | x | -1 | 0.31 | 0.9 | x | x | x
O=c1c2cnn(-c3ccccc3Cl)c2ncn1Cc1cccnc1 | -4 | 3 | -0.84 | 0.31 | -1.1 | 0.8 | x | x | x
CCOC(=O)c1c(-c2cccs2)csc1NC(=O)CN1CCOCC1 | 6 | -1 | 11* | -0.047 | -0.7 | 0.8 | 19940* | 1788 | +
COc1nc(/C(N)=N/O)nc(N2CCCCC2)n1 | 0 | -6 | 13* | 1.2 | -0.64 | 1.1 | 24932* | 1416 | +
O=C(COc1ccccc1)n1nc(-c2ccc(Cl)cc2)nc1NCc1ccco1 | 14 | -4 | 0.83 | -0.03 | 0.058 | 1.1 | x | x | x
Cc1ccc(S(=O)(=O)C(C#N)c2nc3ccccc3nc2N2CCCC2)cc1 (stereo not drawn) | 8 | 11 | 0.58 | -3.6 | -0.23 | 1.4 | x | x | x
COc1ccc2c(CC#N)c[nH]c2c1 | 16 | 4 | 0.066 | -0.35 | -1.3 | 1.1 | x | x | x
Cc1cc2cc(CN(CCN3CCOCC3)C(=O)Nc3ccccc3F)c(=O)[nH]c2cc1C | 0 | 18 | 2.7* | 0.41 | 2 | 1.3 | 5960* | 1568 | i
COc1ccc(CC(=O)NC2CC(C)(C)NC(C)(C)C2)cc1 | x | x | x | 0.082 | -0.93 | x | x | x | x
O=C(Nc1c(C(=O)N2CCOCC2)cnn1-c1ccccc1)c1ccco1 | 20 | 0 | x | 0.85 | -0.0066 | 1.1 | x | x | x
CC(CN1CCCCC1)OC(=O)C(C)(c1ccccc1)c1ccccc1 (stereo not drawn) | 2 | 0 | x | -0.26 | -0.81 | 1.8 | x | x | x
COc1ccc(N2CCN(c3oc(COc4ccccc4)nc3C#N)CC2)cc1 | 20 | -6 | -0.35 | -3.3 | -0.098 | x | x | x | x
COc1ccc(-c2nn(-c3ccccc3)cc2C(=O)N2CCOCC2)cc1 | 9 | 0 | -0.74 | -0.1 | 0.068 | 1.2 | x | x | x
Cc1csc(NC(=O)C2CCCN(S(=O)(=O)c3ccc(Br)s3)C2)n1 (stereo not drawn) | 20 | -2 | x | x | -0.44 | 1.5 | x | x | x
COc1ccc(-c2cc(C(F)(F)F)n3nc(C)cc3n2)cc1 | 4 | -3 | 12* | 0.12 | -0.96 | 0.9 | 9368* | 1632 | +
COc1ccc(-c2noc(COc3ccccc3OC)n2)cc1OC | 12 | 1 | 11* | -2.1 | -0.064 | 1.4 | 17132* | 1668 | +
Cc1occc1C(=O)NNC(=O)Cc1ccccc1 | 7 | -1 | x | -0.49 | -0.26 | 1.1 | x | x | x
CCNc1nc(NCC)n2c(SCc3nc4ccccc4c(=O)[nH]3)nnc2n1 | 4 | 21 | 27* | 0.89 | -0.56 | 1.1 | 21452* | 1628 | +
COc1nc(N(C#N)CC(N)=O)nc(N2CCCC2)n1 | 5 | 9 | 8.4* | 0.43 | 0.74 | 1 | 20228* | 1780 | +
Cc1ccc(CNC(=O)CN(C)S(=O)(=O)c2cccc3nsnc23)cc1 | 26 | 0 | -0.021 | x | 0.18 | 0.9 | x | x | x
O=C(NCc1ccccc1)c1onc(CSc2ccccc2)c1C(=O)NCC1CC1 | x | x | x | -3 | 0.6 | x | x | x | x
SMILES | PostGolgi ctrl | PostGolgi yeast | D1 allo mod | Cav3 T inh | DAT uptake mod | PLAP activator | D1 PAM confirm | D1 ag no DA | Isoprot counter
CC1(C)Cc2c(C#N)c(NCCCO)nc(-c3ccccc3)c2CO1 | 85* | -15 | 5.8* | 0.03 | 0.98 | 1.1 | 11280* | 1708 | +
Nc1ncnc2oc(-c3ccco3)c(-c3ccco3)c12 | 13 | 8 | 10* | 0.2 | -0.65 | 0.9 | 19128* | 24288* | +
O=C(NNC(=O)c1ccccc1Br)c1ccc(SCC2CCCO2)c([N+](=O)[O-])c1 (stereo not drawn) | 17 | -4 | x | 0.9 | -0.38 | 1.4 | x | x | x
COc1ccc(-n2c(COc3ccccc3)nnc2SCC(N)=O)cc1 | 24 | -1 | -0.43 | 0.52 | 1.9 | 1.4 | x | x | x
O=C(CN1C(=O)c2ccccc2S1(=O)=O)c1ccccc1 | x | x | x | 0.079 | 0.69 | 1.1 | x | x | x
Nc1nnc(-c2cn(-c3ccccc3)nc2-c2ccccc2)o1 | 6 | -7 | 3* | 0.92 | -0.74 | 0.8 | 15252* | 1756 | +
CC(C)CCNC(=O)CCCOc1cc(=O)n(C)c2ccccc12 | 26 | 23 | -0.83 | x | x | 1 | x | x | x
COc1ccc(CCNC(=O)c2cccnc2)cc1OC | 2 | -4 | 3.4* | 0.79 | 0.099 | 0.8 | 6704 | 1660 | i
O=c1/c(=C/c2cccc3ccccc23)sc2ncnn12 | 14 | 3 | 3.8* | x | 0.43 | 1.1 | 6052 | 1796 | i
O=C1C(Cl)=C(NCC2CCCO2)C(=O)N1Cc1ccccc1 (stereo not drawn) | 8 | 14 | 4.8* | 0.37 | -0.63 | 0.9 | 9896* | 1724 | i
Cc1ccc2nc(NCCO)nc(-c3ccccc3)c2c1 | 13 | 5 | 14* | x | x | 1.2 | 19388* | x | +
Cc1cc(C)c(C#N)c(Nc2ccccc2)n1 | x | x | x | -0.34 | -0.72 | x | x | x | x
Cc1nc(NCc2ccco2)c(C#N)c2c1COC(C)(C)C2 | 18 | -7 | 1.1 | -0.85 | -0.33 | 1 | x | x | x
CCS(=O)(=O)n1nc(-c2ccccc2)nc1NCc1ccco1 | 11 | 17 | 9.8* | -1.4 | -0.27 | x | 9056* | 1636 | +
CCOc1ccccc1N=c1oc2cc(O)ccc2cc1C(=O)NCC1CCCO1 (stereo not drawn) | 4 | 0 | x | 0.47 | 0.6 | 1.1 | x | x | x
CN1CCN(C(=O)CCC(=O)c2ccc(F)cc2)CC1 | -6 | -12 | 0.71 | 0.5 | -0.41 | 1.4 | x | x | x
c1ccc2[nH]c(CN3CCN(c4ncnc5c4oc4ccccc45)CC3)nc2c1 | 11 | 8 | 9.6* | -1.3 | 0.64 | 1.8 | 14816* | x | +
